Among the data in article PMC7862700, “An all-to-all approach to the identification of sequence-specific readers for epigenetic DNA modifications on cytosine” are binding signal values, retold here.

What all share (experiment): DAPPL (digital affinity profiling via proximity ligation, sequencing); 10 mM Tris-HCl pH 7.5, 50 mM NaCl, 1 mM DTT, 4% glycerol, room temperature, 30 min; GST-TFs on glutathione beads, 16-mer random dsDNA library, 0.1% formaldehyde crosslink after washing; high values mean tight binding
Holding throughout (settings): protein: recombinant; tags: N-terminal GST; dsDNA, one strand shown

Assay [1] deals with T1, FLI1 (Homo sapiens, UniProt Q01543 1-452).
T1 sequence: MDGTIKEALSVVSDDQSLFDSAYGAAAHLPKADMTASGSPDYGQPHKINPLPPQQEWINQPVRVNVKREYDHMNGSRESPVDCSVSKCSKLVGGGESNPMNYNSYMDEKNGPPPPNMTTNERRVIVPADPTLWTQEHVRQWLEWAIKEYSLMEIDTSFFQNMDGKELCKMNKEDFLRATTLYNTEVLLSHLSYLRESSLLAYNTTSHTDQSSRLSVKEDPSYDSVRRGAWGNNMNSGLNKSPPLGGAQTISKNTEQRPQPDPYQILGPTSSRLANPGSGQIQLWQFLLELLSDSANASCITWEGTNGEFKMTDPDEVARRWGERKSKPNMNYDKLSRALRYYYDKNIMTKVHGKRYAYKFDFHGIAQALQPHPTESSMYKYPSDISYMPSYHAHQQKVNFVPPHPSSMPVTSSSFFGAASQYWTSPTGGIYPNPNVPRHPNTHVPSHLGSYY
In short, it runs like this:
(§1)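 Each value of binding signal is a hexamer's read frequency for a factor divided by the same hexamer's frequency in the tag-only sample. Barcoded, bead-captured GST fusions of human transcription factors made in yeast were pooled with that sample and incubated with 200 nmole of a random double-stranded 16-mer DNA library in Tris/NaCl/DTT/glycerol buffer at room temperature for 30 min. Washing, 0.1% formaldehyde crosslinking, proximity ligation, PCR and Illumina NextSeq500 sequencing followed.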

The target of assay [2] is T2, SPIC (Homo sapiens, UniProt Q8N5J4 1-248).
T2 sequence: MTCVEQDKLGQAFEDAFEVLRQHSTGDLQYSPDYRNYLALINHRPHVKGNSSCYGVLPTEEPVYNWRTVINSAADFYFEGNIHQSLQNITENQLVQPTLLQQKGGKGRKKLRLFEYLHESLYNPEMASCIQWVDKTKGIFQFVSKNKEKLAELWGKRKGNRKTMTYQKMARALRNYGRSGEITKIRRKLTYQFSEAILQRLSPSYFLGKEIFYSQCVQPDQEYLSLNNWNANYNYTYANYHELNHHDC
Summed up: as §1

Assay [3] concerns the target T3, ELK4 (Homo sapiens, UniProt P28324-2 1-405).
T3 sequence: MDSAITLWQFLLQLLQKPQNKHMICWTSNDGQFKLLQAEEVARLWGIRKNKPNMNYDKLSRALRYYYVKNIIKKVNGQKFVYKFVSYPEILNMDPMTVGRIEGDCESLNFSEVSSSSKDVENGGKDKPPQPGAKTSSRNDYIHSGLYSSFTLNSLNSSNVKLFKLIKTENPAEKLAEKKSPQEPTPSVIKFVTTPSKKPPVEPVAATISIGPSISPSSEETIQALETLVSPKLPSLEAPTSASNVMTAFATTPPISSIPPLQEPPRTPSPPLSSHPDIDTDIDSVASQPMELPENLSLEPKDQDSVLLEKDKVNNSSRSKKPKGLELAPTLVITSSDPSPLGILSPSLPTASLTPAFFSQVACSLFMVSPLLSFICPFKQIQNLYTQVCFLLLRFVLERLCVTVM
Summed up:
as §1

In assay [4] the target is T4, GABPA (Homo sapiens, UniProt Q06546 1-454).
T4 sequence: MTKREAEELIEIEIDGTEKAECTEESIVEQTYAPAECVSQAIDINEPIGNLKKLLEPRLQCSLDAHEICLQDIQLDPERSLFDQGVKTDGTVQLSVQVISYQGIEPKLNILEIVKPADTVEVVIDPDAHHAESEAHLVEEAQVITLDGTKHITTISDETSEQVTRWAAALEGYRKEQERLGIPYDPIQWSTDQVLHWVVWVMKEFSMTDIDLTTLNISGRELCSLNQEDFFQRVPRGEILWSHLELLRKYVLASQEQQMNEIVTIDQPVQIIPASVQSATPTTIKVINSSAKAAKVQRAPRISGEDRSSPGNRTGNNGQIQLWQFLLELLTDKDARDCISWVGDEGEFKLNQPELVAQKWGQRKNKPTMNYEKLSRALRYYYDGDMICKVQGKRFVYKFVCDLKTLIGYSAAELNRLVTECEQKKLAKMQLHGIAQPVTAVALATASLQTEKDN
Summed up: as §1

Assay [5] has as its target ELF1 (Homo sapiens, UniProt P32519 1-619). Summed up: as §1
The target of assay [6] is SPIB (Homo sapiens, UniProt Q01892 1-262). In short, it runs like this: as §1
SPIB, sequence (Q01892 whole entry): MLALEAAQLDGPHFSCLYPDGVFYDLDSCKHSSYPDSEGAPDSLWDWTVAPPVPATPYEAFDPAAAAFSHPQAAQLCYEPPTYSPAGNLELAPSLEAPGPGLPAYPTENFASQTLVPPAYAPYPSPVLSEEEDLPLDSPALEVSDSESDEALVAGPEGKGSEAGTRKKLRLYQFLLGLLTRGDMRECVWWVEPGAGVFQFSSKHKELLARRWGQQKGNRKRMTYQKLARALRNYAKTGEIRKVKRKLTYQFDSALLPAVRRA
Assay [7] addresses ELF4 (Homo sapiens, UniProt Q99607 1-663). Summed up: as §1
Assay [8] concerns the target T5, ETV2 (Homo sapiens, UniProt O00321 1-342).
T5 sequence: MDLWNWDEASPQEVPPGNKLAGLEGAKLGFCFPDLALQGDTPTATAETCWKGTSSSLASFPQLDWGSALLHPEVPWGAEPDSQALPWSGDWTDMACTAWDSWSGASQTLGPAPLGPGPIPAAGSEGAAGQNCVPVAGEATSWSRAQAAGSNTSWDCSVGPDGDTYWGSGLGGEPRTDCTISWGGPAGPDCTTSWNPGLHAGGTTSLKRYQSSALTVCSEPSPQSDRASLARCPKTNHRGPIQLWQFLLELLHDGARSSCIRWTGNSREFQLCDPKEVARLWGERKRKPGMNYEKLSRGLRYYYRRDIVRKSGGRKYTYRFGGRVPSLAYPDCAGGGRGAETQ
In short, it runs like this:
as §1

Assay [9] concerns the target T6, ELF3 (Homo sapiens, UniProt P78545 1-371).
T6 sequence: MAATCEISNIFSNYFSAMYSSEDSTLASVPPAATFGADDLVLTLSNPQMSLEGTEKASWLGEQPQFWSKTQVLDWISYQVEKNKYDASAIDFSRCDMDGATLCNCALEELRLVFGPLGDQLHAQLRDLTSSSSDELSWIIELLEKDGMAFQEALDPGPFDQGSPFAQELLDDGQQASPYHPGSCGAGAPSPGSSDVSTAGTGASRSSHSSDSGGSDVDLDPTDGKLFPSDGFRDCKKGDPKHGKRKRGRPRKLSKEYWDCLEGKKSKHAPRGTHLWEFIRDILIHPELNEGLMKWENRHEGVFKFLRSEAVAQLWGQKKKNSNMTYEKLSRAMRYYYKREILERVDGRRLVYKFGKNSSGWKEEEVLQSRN
In short, it runs like this:
as §1

Assay [10] has as its target ETV1 (Homo sapiens, UniProt P50549 1-477). Summed up: as §1
The target in assay [11] is T7, ERF (Homo sapiens, UniProt P50548 1-548).
T7 sequence: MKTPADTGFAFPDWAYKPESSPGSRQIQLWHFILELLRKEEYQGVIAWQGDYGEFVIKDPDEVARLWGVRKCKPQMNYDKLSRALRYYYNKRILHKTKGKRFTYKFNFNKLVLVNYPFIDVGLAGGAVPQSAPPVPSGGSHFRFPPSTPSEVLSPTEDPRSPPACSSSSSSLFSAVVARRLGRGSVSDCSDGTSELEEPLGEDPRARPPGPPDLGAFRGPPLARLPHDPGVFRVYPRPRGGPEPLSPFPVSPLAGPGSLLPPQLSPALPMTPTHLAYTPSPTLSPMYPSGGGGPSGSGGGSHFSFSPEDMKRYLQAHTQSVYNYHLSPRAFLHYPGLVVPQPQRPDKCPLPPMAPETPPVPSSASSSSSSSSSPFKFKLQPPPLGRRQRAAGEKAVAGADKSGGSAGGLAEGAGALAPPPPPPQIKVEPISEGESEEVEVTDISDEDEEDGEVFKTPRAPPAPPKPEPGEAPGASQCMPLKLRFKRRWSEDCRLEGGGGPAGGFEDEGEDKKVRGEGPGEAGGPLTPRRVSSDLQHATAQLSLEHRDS
Summed up: as §1

For assay [12], the target named is T8, ETV3L (Homo sapiens, UniProt Q6ZN32 1-361).
T8 sequence: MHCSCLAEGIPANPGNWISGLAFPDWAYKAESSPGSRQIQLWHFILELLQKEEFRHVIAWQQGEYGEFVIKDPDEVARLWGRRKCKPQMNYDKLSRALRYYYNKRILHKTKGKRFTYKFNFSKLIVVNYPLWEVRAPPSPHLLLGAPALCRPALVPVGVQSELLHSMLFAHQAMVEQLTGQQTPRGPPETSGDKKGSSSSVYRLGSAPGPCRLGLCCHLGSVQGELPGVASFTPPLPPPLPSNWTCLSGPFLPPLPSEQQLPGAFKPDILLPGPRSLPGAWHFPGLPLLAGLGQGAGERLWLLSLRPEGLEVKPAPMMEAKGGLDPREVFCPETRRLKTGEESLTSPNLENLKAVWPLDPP
Summed up: as §1

Assay [13] deals with T9, SPDEF (Homo sapiens, UniProt O95238 1-335).
T9 sequence: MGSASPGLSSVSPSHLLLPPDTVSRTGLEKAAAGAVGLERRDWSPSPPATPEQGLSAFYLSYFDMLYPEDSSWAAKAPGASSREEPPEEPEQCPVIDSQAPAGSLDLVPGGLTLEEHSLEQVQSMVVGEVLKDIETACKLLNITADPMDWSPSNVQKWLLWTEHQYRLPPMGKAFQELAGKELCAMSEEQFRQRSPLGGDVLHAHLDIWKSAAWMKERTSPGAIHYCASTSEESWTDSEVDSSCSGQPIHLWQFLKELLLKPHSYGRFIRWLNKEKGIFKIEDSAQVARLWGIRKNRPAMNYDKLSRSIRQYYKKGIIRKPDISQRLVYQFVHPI
Summed up:
as §1

Assay [14] addresses T10, ETV7 (Homo sapiens, UniProt Q9Y603 1-341).
T10 sequence: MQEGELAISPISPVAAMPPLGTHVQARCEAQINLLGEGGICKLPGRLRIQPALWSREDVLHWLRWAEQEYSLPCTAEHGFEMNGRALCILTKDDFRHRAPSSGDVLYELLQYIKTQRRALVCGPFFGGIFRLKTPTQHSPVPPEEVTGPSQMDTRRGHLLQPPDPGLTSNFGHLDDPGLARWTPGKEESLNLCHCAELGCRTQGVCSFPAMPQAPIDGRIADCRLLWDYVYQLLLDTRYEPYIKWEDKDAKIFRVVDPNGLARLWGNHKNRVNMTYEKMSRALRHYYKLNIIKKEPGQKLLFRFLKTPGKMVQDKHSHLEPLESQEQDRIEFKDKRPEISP
Summed up: as §1

Assay [15] has as its target ETV6 (Homo sapiens, UniProt P41212 1-452). In short, it runs like this: as §1
Assay [16] concerns the target T11, ELK1 (Homo sapiens, UniProt P19419 1-428).
T11 sequence: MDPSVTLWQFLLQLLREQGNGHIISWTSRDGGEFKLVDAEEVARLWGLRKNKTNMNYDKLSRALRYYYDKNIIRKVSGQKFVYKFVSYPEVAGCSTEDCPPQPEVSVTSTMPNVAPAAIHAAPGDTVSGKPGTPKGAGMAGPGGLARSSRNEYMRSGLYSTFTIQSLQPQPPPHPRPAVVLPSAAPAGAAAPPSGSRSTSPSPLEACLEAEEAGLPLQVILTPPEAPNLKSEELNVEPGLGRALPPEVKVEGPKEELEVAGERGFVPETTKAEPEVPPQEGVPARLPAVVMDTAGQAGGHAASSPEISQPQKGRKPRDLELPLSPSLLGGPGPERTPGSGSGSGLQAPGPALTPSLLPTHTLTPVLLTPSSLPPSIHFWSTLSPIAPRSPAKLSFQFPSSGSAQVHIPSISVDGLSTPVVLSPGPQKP
In short, it runs like this:
as §1

ELF1, sequence (P32519 whole entry): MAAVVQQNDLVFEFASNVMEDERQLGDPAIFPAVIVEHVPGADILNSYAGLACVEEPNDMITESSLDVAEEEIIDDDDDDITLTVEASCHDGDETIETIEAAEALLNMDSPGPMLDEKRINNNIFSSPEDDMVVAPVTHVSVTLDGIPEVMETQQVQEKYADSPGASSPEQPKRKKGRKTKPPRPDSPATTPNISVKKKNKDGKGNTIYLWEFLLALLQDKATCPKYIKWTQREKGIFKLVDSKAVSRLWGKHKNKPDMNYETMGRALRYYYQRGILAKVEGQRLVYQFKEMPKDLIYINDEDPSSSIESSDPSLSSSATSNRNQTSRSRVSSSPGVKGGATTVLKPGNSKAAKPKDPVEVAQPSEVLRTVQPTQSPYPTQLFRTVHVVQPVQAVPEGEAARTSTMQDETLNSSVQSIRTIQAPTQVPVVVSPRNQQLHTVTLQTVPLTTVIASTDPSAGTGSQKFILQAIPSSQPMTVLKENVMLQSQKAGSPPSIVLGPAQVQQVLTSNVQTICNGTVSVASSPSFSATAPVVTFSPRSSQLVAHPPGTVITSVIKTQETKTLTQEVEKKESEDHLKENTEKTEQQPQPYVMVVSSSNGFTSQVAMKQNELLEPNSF
ELF4, sequence (Q99607 whole entry): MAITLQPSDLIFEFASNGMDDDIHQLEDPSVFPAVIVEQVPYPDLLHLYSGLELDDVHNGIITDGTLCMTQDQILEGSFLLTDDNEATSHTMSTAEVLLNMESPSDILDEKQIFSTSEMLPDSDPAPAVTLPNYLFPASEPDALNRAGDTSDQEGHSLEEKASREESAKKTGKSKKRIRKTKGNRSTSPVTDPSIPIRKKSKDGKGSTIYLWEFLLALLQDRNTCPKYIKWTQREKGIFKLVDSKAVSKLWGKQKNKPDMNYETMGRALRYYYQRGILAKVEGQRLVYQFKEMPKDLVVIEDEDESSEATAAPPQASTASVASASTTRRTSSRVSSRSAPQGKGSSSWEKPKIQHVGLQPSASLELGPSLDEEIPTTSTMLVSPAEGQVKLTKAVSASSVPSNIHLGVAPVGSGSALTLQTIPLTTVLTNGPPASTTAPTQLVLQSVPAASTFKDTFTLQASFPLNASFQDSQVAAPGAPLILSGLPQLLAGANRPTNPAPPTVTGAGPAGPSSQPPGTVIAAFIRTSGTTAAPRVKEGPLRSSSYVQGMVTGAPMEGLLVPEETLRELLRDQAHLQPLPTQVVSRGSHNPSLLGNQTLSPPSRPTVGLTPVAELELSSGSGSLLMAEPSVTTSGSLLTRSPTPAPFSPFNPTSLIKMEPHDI
ETV6, sequence (P41212 whole entry): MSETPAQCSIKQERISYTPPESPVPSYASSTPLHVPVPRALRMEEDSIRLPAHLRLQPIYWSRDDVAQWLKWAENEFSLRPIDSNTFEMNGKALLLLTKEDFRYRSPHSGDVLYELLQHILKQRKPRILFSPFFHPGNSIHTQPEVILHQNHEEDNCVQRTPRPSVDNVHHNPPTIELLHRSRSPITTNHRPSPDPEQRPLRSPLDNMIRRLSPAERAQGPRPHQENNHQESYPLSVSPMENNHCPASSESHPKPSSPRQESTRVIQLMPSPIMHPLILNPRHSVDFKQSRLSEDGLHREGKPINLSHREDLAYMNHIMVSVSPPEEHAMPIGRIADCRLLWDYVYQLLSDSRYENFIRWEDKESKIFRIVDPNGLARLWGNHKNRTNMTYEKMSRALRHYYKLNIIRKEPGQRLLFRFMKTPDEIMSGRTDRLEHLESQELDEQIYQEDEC
ETV1, sequence (P50549 whole entry): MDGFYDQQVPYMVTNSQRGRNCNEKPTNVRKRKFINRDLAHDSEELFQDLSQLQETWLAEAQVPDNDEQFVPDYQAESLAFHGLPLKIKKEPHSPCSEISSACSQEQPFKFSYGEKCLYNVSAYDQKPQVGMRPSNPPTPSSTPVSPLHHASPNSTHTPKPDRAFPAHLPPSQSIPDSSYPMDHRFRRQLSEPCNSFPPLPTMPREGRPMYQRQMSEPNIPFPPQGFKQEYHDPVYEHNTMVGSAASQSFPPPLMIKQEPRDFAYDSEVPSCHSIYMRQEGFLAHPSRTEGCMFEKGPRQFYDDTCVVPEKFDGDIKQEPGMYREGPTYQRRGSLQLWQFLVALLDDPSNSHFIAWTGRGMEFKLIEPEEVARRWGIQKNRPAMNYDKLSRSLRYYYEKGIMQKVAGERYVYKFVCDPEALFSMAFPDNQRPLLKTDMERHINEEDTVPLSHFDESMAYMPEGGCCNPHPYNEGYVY

As for CTTGAG, the binding signal in [1] is 1.08 fold enrichment (6-mer frequency, TF over GST control); in [2], 1.12 fold enrichment (6-mer frequency, TF over GST control); in assay [3] it was 1.05 fold enrichment (6-mer frequency, TF over GST control).
Regarding CGTACG, the binding signal in assay [1] was 1 fold enrichment (6-mer frequency, TF over GST control); in assay [4], 1.03 fold enrichment (6-mer frequency, TF over GST control); in [5], 1.07 fold enrichment (6-mer frequency, TF over GST control); in assay [6], 1.01 fold enrichment (6-mer frequency, TF over GST control); in assay [7] it was 1.07 fold enrichment (6-mer frequency, TF over GST control); in [8] it was 1.19 fold enrichment (6-mer frequency, TF over GST control). For the same sequence, the binding signal was 1.01 fold enrichment (6-mer frequency, TF over GST control) in [9]; 1.1 fold enrichment (6-mer frequency, TF over GST control) in [10]; 1.04 fold enrichment (6-mer frequency, TF over GST control) in assay [11]; 1.08 fold enrichment (6-mer frequency, TF over GST control) in assay [12]; 1.02 fold enrichment (6-mer frequency, TF over GST control) in assay [13]; 1.06 fold enrichment (6-mer frequency, TF over GST control) in assay [14]. Also, the binding signal in [15] is 1.06 fold enrichment (6-mer frequency, TF over GST control).
For the sequence CACCCA, the binding signal in assay [1] was 1.1 fold enrichment (6-mer frequency, TF over GST control); in assay [16], 1.12 fold enrichment (6-mer frequency, TF over GST control); in assay [4], 1.11 fold enrichment (6-mer frequency, TF over GST control); in assay [5], 1.01 fold enrichment (6-mer frequency, TF over GST control); in [6], 1.03 fold enrichment (6-mer frequency, TF over GST control); in assay [7] it was 1.12 fold enrichment (6-mer frequency, TF over GST control). Also, the binding signal in assay [3] was 1.04 fold enrichment (6-mer frequency, TF over GST control); in assay [9], 1.14 fold enrichment (6-mer frequency, TF over GST control); in [11], 1.06 fold enrichment (6-mer frequency, TF over GST control); in assay [14] it was 1.03 fold enrichment (6-mer frequency, TF over GST control).
